Source: PubChem BioAssay (NCATS)
Results filed as inconclusive are left out. Where a call stands in place of a potency, no number is given. Calls of active or inactive are those of the source. Unless noted, calls come from the whole dose curve; as a rule, active = well fitted curve in the direction sought with a large enough effect; inconclusive = small, poorly fitted or top-dose-only effect, or another doubt; inactive = no such curve, though single readings can be large; an effect the other way counts as inactive or inconclusive.

Tested on: not listed separately
Assay: NCATS anti-infectives library activity on the primary C. elegans qHTS viability assay (AID 1745855; calls by dose curve; note: potency is the fitted concentration of half-maximal effect)
Conditions: C. elegans worm area imaging, day 7; series mostly up to 41.8 µM
Procedure, shortened: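 Viability read-out is GFP fluorescence of PE254-GFP-FLuc C. elegans, measured by laser cytometry (488 nm) at day 0, 3 and 7. Ten L1 worms per well were incubated 7 days at 21 °C with compounds and bacterial capsules in S medium.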
In the case of `CC(=O)Nc1cccc(-n2c(=O)n(C3CC3)c(=O)c3c(Nc4ccc(I)cc4F)n(C)c(=O)c(C)c32)c1`, the Potency is reported as 2.3 µM (active).
For `CN(C)CCCNC(=O)c1ccc(-c2cc(O)c3ncccc3c2)cc1`, the Potency was “inactive”.
In the case of `CCN1C[C@H](C)n2c(c(O)c3c(=O)n(Cc4ccc(F)c(Cl)c4)nc(C(=O)NC)c32)C1=O`, the Potency is reported as “inactive”.
In the case of `Cc1ccc(S(=O)(=O)OCC(=O)Nc2ccc(C(=O)O)c(O)c2)cc1`, the Potency is reported as 12.9 µM (active).

Tested on: not listed separately
Assay: Viability counterscreen for agonist of constitutive androstane receptor (CAR) against the NCATS DSHEA and TCM libraries (AID 1794838);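 note: HepG2 cells with CYP2B6 reporter and hCAR plus 0.75 µM PK11195 antagonist; cells exposed to compound for 24 h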; note: potency is the fitted concentration of half-maximal effect
Conditions: HepG2 cell viability counterscreen, CAR agonist assay, co-treated with 0.75 µM CAR antagonist; series mostly up to 40 µM
Procedure, shortened: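 Cell health was measured as CellTiter-Fluor signal in HepG2-CYP2B6-hCAR cells treated for 24 h with substances alongside the hCAR antagonist PK11195 (0.75 uM final).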
For `O=c1cc(-c2ccc(O)c(O)c2)oc2cc(O)cc(O)c12`, the Potency was “inactive”.
In the case of `Cc1cc2nc3c(=O)[nH]c(=O)nc-3n(CC(O)C(O)C(O)CO)c2cc1C` (stereo unspecified), the Potency is reported as 25.1 µM (active).
In the case of `OC[C@H]1O[C@@H](OCCc2ccc(O)cc2)[C@H](O)[C@@H](O)[C@H]1O`, the Potency is reported as “inactive”.

Tested on: not listed separately
Assay: HepG2 viability counterscreen (readout 2: ATP content) against the NCATS DSHEA and TCM libraries (AID 1794840);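 note: HepG2 cells exposed to substances for about 24 h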
Conditions: ATP content luminescence; series mostly up to 27.3 µM
Excerpt: (§1) Assay Development and Screening Technology Laboratory (ADST)
(§2) National Center for Advancing Translational Sciences (NCATS), Rockville, MD
(§3) National Institute of Health (NIH), Bethesda, Maryland
(§4) Dietary Supplements and Natural Products have minor oversight of their safety and efficacy. We assembled a collection of Dietary Supplements and Natural Products (DSNP) as well as Traditional Chinese Medicinal (TCM) Plant extracts, which were screened against an in vitro panel of assays, including a liver cytochrome p450 enzyme panel, CAR/PXR signaling pathways, and P-gp transporter assays, to assess their activity. This pipeline facilitated the interrogation of Natural Product-Drug Interaction (NaPDI) through prominent metabolizing pathways. In addition, we compared the activity profiles of the DSNP/TCM substances with those of an approved drug collection. Many of the approved drugs have well-annotated mechanisms of action (MOA) while the MOAs for most of the DSNP and TCM samples remain unknown. Based on the premise that compounds with similar activity profiles tend to share similar targets or MOA, we clustered the library activity profiles to identify overlap with the NCATS Pharmaceutical Collection to predict the MOAs of the DSNP/TCM substances. Overall, we highlight four significant bioactivity profiles (measured by p-values) as examples of this prediction. In addition, to assess broad cytotoxicity, we employed screening against a HepG2 cell line.
(§5) To this end, we profiled both collections for potential CAR and/or PXR activity, employing a previously published 1536-well qHTS assay. […]
(§6) 7; Read 1; Fluorescence; EnVision plate reader excitation 380 nm, emission 510 nm. […]
(§7) 11; Read 2; Luminescence; ViewLux plate reader. […]
(§8) 7. After incubation, plates were read for fluorescence intensity (Ex/Em = 380 nm/510 nm) on an EnVision detector (PerkinElmer, Shelton, Connecticut).
(§9) 8. Once the detection for fluorescence was completed, plates were dispensed with 3 uL of CellTiter-Glo (Promega, Madison, WI). […]
(§10) 11. Plates were then read for luminescence intensity on a ViewLux detector. […]
For `O=c1cc(-c2ccc(O)c(O)c2)oc2cc(O)cc(O)c12`, the outcome was “inactive”.
For `Cc1cc2nc3c(=O)[nH]c(=O)nc-3n(CC(O)C(O)C(O)CO)c2cc1C` (stereo unspecified), the outcome was “inactive”.
With `CC(C)(CO)[C@@H](O)C(=O)NCCC(=O)O` the outcome was “inactive”.

Tested on: not listed separately
Assay: HepG2 viability counterscreen (readout 1: protease activity) against the NCATS DSHEA and TCM libraries (AID 1794841);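 note: cells exposed to compounds for about 24 h before the protease read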
Conditions: qHTS concentration series; series mostly up to 27.3 µM
Excerpt: as §1, §2, §3, §4, §5, §6, §7, §8, §9, §10
With `O=c1cc(-c2ccc(O)c(O)c2)oc2cc(O)cc(O)c12` the outcome was “inactive”.
For `Cc1cc2nc3c(=O)[nH]c(=O)nc-3n(CC(O)C(O)C(O)CO)c2cc1C` (stereo unspecified), the outcome was “inactive”.
With `CC(C)(CO)[C@@H](O)C(=O)NCCC(=O)O` the outcome was “inactive”.

Molecular target: Glutathione peroxidase 1 (Homo sapiens) (UniProt P07203)
Sequence (P07203 whole entry, looked up): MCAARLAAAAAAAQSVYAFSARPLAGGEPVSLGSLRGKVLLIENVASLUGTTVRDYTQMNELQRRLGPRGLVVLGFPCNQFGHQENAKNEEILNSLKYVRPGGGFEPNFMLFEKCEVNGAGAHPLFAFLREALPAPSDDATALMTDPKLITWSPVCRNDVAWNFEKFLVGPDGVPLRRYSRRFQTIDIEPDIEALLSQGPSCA
Assay: Primary qHTS Assay for Inhibitors of Recombinant Selenoprotein Glutathione Peroxidase 1 (GPX1) (AID 1845191); note: nearly all actives have a fitted effect of over 65% in size
Conditions: recombinant GPX1, GR-coupled NADPH fluorescence, 15 min; series mostly up to 48.8 µM
Procedure, shortened: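 GR-coupled assay: compounds preincubated 30 min at room temperature with GPX1, then reaction started with CHP; final 10 nM GPX1, 1 mM GSH, 0.5 mM CHP, 0.5 mM NADPH, 100 nM GR, 0.01% BSA, pH 7.5 Tris buffer. NADPH fluorescence (340/450 nm) read at 0 and 15 min.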
With `CC(=O)Nc1cccc(-n2c(=O)n(C3CC3)c(=O)c3c(Nc4ccc(I)cc4F)n(C)c(=O)c(C)c32)c1` the Potency was “inactive”.
In the case of `Cc1cnc(CNC(=O)c2c(=O)c3ccc(N4CCCN(C)CC4)nc3n3c2sc2ccccc23)cn1`, the outcome is reported as “inactive [at 9.52 µM]”.
For `CCN(CCO)CCCOc1ccc2c(Nc3cc(CC(=O)Nc4cccc(F)c4)[nH]n3)ncnc2c1`, the Potency was “inactive”.
With `C[C@@H](NC(=O)c1ncnc(N)c1Cl)c1ncc(C(=O)Nc2cc(C(F)(F)F)c(Cl)cn2)s1` the Potency was “inactive”.
With `CCC(=O)N1CCN(c2ccc(-n3c(=O)ccc4cnc5ccc(-c6cnc7ccccc7c6)cc5c43)cc2C(F)(F)F)CC1` the Potency was “inactive”.
With `CNC(=O)c1ccc2c(C(=Nc3cccc(CN(C)C)c3)c3ccccc3)c(O)[nH]c2c1` the Potency was “inactive”.
With `O=C(CO)N1CCC(c2[nH]nc(-c3ccc(Cl)cc3)c2-c2ccncn2)CC1` the Potency was “inactive”.
With `NC1(C(=O)N[C@@H](CCO)c2ccc(Cl)cc2)CCN(c2ncnc3[nH]ccc23)CC1` the Potency was “inactive”.
For `O=C1C(c2c(O)[nH]c3ccccc23)=Nc2ccccc21`, the Potency was “inactive”.
For `Cc1cc2nc3c(=O)[nH]c(=O)nc-3n(CC(O)C(O)C(O)CO)c2cc1C` (stereo unspecified), the Potency was “inactive”.
In the case of `CCc1cccc(CC)c1NC(=O)N1Cc2[nH]nc(NC(=O)c3ccc(N4CCN(C)CC4)cc3)c2C1`, the Potency is reported as “inactive”.
In the case of `CC(C)(CO)[C@@H](O)C(=O)NCCC(=O)O`, the Potency is reported as “inactive”.
For `COc1ccc(-c2cc3nccn3c(Nc3ncccc3C(N)=O)n2)cc1OC`, the Potency was “inactive”.
For `Cc1ccc2c(c1)C(=O)[C@]1(O)CCN(c3ccccc3)C1=N2`, the Potency was “inactive”.
In the case of `CC1=C(C(=O)Nc2cc3cn[nH]c3cc2F)C(c2ccc(C(F)(F)F)cc2)CC(=O)N1` (stereo unspecified), the Potency is reported as “inactive”.
With `C=CCc1cccc(C=NNC(=O)CN2CCN(Cc3ccccc3)CC2)c1O` the Potency was “inactive”.
For `CCN1C[C@H](C)n2c(c(O)c3c(=O)n(Cc4ccc(F)c(Cl)c4)nc(C(=O)NC)c32)C1=O`, the Potency was “inactive”.
In the case of `Cc1cc2c(cc1C1(c3ccc(C(=O)O)cn3)CC1)C(C)(C)CCC2(C)C`, the Potency is reported as “inactive”.
With `CC(C)CNc1ccnc(NCc2csc(-c3ccccc3)n2)n1` the Potency was “inactive”.
For `NS(=O)(=O)c1cc(Cl)c(Cl)c(S(N)(=O)=O)c1`, the Potency was “inactive”.
In the case of `COc1cc2ncnc(Nc3cc(Br)c(O)c(Br)c3)c2cc1OC`, the Potency is reported as “inactive”.
In the case of `CN[C@@H](C)[C@H]1[C@H](O)C[C@@]2(C)[C@@H]3CC[C@H]4C(C)(C)[C@@H](NC)CC[C@@]45C[C@@]35CC[C@]12C`, the outcome is reported as “inactive [at 9.52 µM]”.
With `Cc1ccc(S(=O)(=O)OCC(=O)Nc2ccc(C(=O)O)c(O)c2)cc1` the Potency was “inactive”.
For `Cn1c(=O)c(-c2c(Cl)cccc2Cl)cc2cnc(Nc3cccc(C(=O)O)c3)nc21`, the Potency was “inactive”.
With `Cc1cnc(Nc2cccc(CN3CCOCC3)c2)nc1Nc1cccc(S(=O)(=O)NC(C)(C)C)c1` the Potency was “inactive”.
With `c1cc(OCCN2CCCCC2)cc(-c2n[nH]c3ccc(-c4ncn[nH]4)cc23)c1` the Potency was “inactive”.
In the case of `O[C@@H](COc1cccc2ncccc12)CN1CCN(C2c3ccccc3[C@@H]3[C@H](c4ccccc42)C3(F)F)CC1` (stereo partly specified), the Potency is reported as “inactive”.
For `CNc1nc(Nc2ccc(C(=O)N3CCOCC3)cc2OC)ncc1Cl`, the Potency was “inactive”.
